# Assay outcomes as filed in PubChem BioAssay.
# Sampled rows, rich in hits. Any-hit rate of the full collection: about 7%.
# PI5P4K alpha inh = qHTS for Inhibitors of phosphatidylinositol 5-phosphate 4-kinase (PI5P4K); PI5P4Kalpha enzyme, ADP-Glo luminescence, 60 min; active compounds read low; Phosphatidylinositol 5-phosphate 4-kinase type-2 alpha (Homo sapiens), P48426; AID 652105, 2013; max response, %; actives 1.2% (n = 330,000); active = max response of -50% or lower; inconclusive = between -30% and -50%; inactive = -30% or higher; also: value at the top dose of about 77 µM; % is scaled to controls: 0 for no effect and ±100 for the full control effect
#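 Controls without substrate or without enzyme flank wells where PI5P4Kalpha converts substrate using 5 microM ATP (final). Incubation lasts 60 minutes at room temperature; ADP formed is read by ADP-Glo luminescence.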
# PLK1 PBD inh = qHTS for Inhibitors of PLK1-PDB (polo-like kinase 1 - polo-box domain): Primary Screen. Serine/threonine-protein kinase PLK1 (Homo sapiens), P53350. Plk1 PBD binding of FITC phosphopeptide, fluorescence polarization. Potency, µM, for inactives: max response, negative = inhibition, actives largely listed as inhibitors. actives 2.8% (n = 360,000); also: potency is read from the fitted curve at half-maximal effect; series mostly up to about 57 µM; % is scaled to controls: 0 for no effect and ±100 for the full control effect; nearly all actives have a fitted effect of over 65% in size
# Target sequence (P53350 whole entry, looked up, the tested form may be a part): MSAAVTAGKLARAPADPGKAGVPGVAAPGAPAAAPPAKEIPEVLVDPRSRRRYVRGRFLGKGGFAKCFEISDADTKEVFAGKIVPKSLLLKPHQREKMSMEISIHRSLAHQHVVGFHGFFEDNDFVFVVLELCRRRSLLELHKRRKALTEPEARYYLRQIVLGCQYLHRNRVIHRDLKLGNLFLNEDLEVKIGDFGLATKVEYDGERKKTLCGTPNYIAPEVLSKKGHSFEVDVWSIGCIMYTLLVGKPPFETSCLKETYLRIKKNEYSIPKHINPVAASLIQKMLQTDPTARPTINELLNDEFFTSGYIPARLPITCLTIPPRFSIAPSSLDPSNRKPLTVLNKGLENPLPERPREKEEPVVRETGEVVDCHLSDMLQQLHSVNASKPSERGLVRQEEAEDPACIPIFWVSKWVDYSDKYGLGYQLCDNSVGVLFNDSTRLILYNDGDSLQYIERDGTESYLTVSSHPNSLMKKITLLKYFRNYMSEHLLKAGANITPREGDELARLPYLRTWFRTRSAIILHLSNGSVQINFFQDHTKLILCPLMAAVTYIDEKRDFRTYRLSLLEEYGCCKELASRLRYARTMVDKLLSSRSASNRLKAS
# KAT2A inh = qHTS Assay for Inhibitors of GCN5L2; Histone acetyltransferase KAT2A (Homo sapiens), Q92830; GCN5L2 HAT assay, ThioGlo1 CoA-SH fluorescence; Potency, µM (titrated, usually from 58.9 µM), without a hit: at the top dose activity change, negative = inhibition, actives largely listed as inhibitors; actives 0.21% (n = 390,000); also: potency is read from the fitted curve at half-maximal effect; % is scaled to controls: 0 for no effect and ±100 for the full control effect
#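 ThioGlo1-coupled HAT assay: 20nM GCN5L2, 70uM acetyl-CoA, 75uM H3(1-25) peptide, pH 7.5. Fluorescence read at 340/540nm at start and after 20 min at room temperature.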
# JMJD2A Tudor = qHTS Assay for Inhibitors of JMJD2A-Tudor Domain. Lysine-specific demethylase 4A (Homo sapiens), O75164. AlphaScreen JMJD2A-Tudor / H3K4me3 peptide binding. Potency, µM (top dose mostly 114 µM), for inactives: at the top dose activity change, negative = inhibition, most hits filed as inhibitors. actives 4.4% (n = 390,000); also: potency is read from the fitted curve at half-maximal effect; % is scaled to controls: 0 for no effect and ±100 for the full control effect; nearly all actives have a fitted effect of over 50% in size
# HP1b binding inh = HTS for Inhibitors of HP1-beta Chromodomain Interactions with Methylated Histone Tails | AlphaScreen HP1-beta / biotin-H3K9me3 peptide binding | Chromobox protein homolog 1 (Homo sapiens), P83916 | actives 0.56% (n = 390,000) | Potency, µM (titrated, usually from 114 µM), without a hit: at the top dose activity change, negative = inhibition, most hits filed as inhibitors; also: potency is read from the fitted curve at half-maximal effect; nearly all actives have a fitted effect of over 70% in size
#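 AlphaScreen: HP1-beta (50 nM) preformed 30 min with biotin-H3(1-18)K9me3 peptide (50 nM) in PBS pH 7.4, 0.01% Tween-20. Compound added for 30 min at RT, then streptavidin donor/nickel chelate acceptor beads (10 ug/mL) for 30 min.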
# BAZ2B block = qHTS Assay for Inhibitors of BAZ2B. AID 504333, 2011. AlphaScreen BAZ2B-H3K14Ac peptide displacement. Potency, µM (top dose mostly 114 µM), for inactives: top-dose activity change, negative = inhibition, actives largely listed as inhibitors. Bromodomain adjacent to zinc finger domain protein 2B (Homo sapiens), Q9UIF8. actives 4.4% (n = 360,000); also: potency is read from the fitted curve at half-maximal effect; % is scaled to controls: 0 for no effect and ±100 for the full control effect; nearly all actives have a fitted effect of over 60% in size
#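 AlphaScreen luminescence quantifies BAZ2B engagement of H3K14Ac peptide; the protein and biotinylated peptide are both at 50 nM final, buffer PBS pH 7.4 with 0.01% Tween-20, all steps at room temperature.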
# An asterisk follows results filed as active; ? = inconclusive; / = no result given; [ ] = dose if it differs, or a comment. Unless noted, calls follow the shape of the dose curve; as a rule, active = well fitted curve in the direction sought with a large enough effect; inconclusive = small, poorly fitted or top-dose-only effect, or another doubt; inactive = no such curve, though single readings can be large; an effect the other way counts as inactive or inconclusive.
SMILES,PI5P4K alpha inh,PLK1 PBD inh,KAT2A inh,JMJD2A Tudor,HP1b binding inh,BAZ2B block
Cc1ccc(CNC(=O)CSCc2ccccc2)cc1,8,-9%,6%,-1%,45%,-18%
Cc1c2cnn(CC(=O)NCc3ccc(F)cc3)c(=O)c2c(C)n1Cc1cccc(Cl)c1,/,/,-9%,-13%,9%,4%
CS(=O)(=O)Nc1cccc(-c2cn3c(n2)SCC3)c1,-3,?,-4%,56µM*,?,-34%
CCn1c2ccccc2c2cc(NC(=O)COC(=O)Cc3cn4ccsc4n3)ccc21,-10,-11%,-5%,35µM*,1%,5%
CCN(CC)C(=O)Cc1c(OC)ccc2cc(Br)ccc12,2,1%,-5%,10%,50%,-34%
O=C(N/N=C/c1cc2c(cc1Br)OCO2)c1cccnc1,5,2%,-7%,-22%,8%,9%
Cc1csc(NC(=O)CSc2ccc(-c3ccccn3)nn2)n1,-7,-3%,-10%,22µM*,13%,7.1µM*
NC(=O)NC(CC(=O)NCCc1ccc(S(N)(=O)=O)cc1)c1ccc(Cl)cc1 (stereo not drawn),-17,15µM*,-4%,-15%[11.4 µM],-1%,2%
NCCC(=O)N1c2ccccc2Sc2ccc(Cl)cc21,10,-5%,-7%,-13%,35%,-23%
CC(=O)c1cccc(OCC(O)CNCCOc2ccc(C)cc2)c1 (stereo not drawn),8,-4%,-1%,4µM*,-5%,50µM*
CCc1nn2c(=O)cc(COc3cccc(NC(=O)c4ccco4)c3)nc2s1,?,27µM*,-9%,25µM*,13%,?
COc1ccc(C(=O)NC(=S)NNC(=O)c2ccc3ccccc3n2)cc1,?,-18%,-4%,50µM*,-23%,79µM*
COc1ccc2cc1Oc1ccc(cc1)C[C@H]1c3c(cc(OC)c4c3Oc3c(ccc5c3[C@H](C2)N(C)CC5)O4)CCN1C,21,-4%,1%,20µM*,?,/
CCCNc1c(N)n(-c2ccccc2)c(=O)[nH]c1=O,/,-7%,-7%,?,14%,56µM*
Cc1ccc(NC(=S)N/C(=N/S(=O)(=O)c2ccccc2)c2ccccc2)cc1,1,24µM*,1%,-30%,-24%,-31%
COc1cc(NC(=O)c2ccnc(N)c2)cc(C(=O)Nc2cccc(C(F)(F)F)c2)c1,1,4%,-5%,?,-8%,50µM*
O=C(c1cccs1)N1CCN(Cc2ccccc2)CC1,0,-6%,2%,0%,19%,0%
COc1ccc(NC(=O)CC2C(=O)N(c3cccc(C)c3)C(=O)N2Cc2cccnc2)cc1 (stereo not drawn),/,/,0%,6%,40%,-9%
CCOC(=O)C1CCCN(C(=O)c2ccc3c(c2)OCO3)C1 (stereo not drawn),-1,-20%,1%,1%[57.1 µM],39%,-3%
Cc1ccccc1-c1noc(CCC(=O)Nc2cccc(C)c2C)n1,/,/,1%,-12%,21%,-8%
CSc1nc2c(c(=O)[nH]c(=O)n2C)n1Cc1ccc(Cl)cc1,?,6µM*,-20%,-22%,?,-11%
Cc1c(C(=O)NCCN2CCOCC2)oc2ccc(Br)cc12,11,-1%,2%,-10%,?,50µM*
COc1ccc(OC)c(NC(=O)c2cc3c(=O)oc4ccccc4c3s2)c1,/,/,-6%,-12%,30%,-2%
CC1(CCl)N([O-])C2=C(CCCC2)[N+]1=O (stereo not drawn),-2,-16%,-5%,-4%,31%,45µM*
O=C(Nc1cccc(C(=O)N2CCOCC2)c1)c1ncn[nH]1,/,-1%,2%,28µM*,8%,20µM*
SMILES,PI5P4K alpha inh,PLK1 PBD inh,KAT2A inh,JMJD2A Tudor,HP1b binding inh,BAZ2B block
O=C(COc1coc(CN2CCc3ccccc32)cc1=O)Nc1cccc(F)c1,-12,-4%,-3%,-4%,12%,-28%
S=C(Nc1ccccc1)Nc1ccccn1,-13,-2%,/,/,/,/
Cc1nnc(NC(=O)C2CCN(C(=O)c3ccco3)CC2)s1,3,-26%,1%,-4%,-13%,4%
Cc1ccc(Cl)c2c1=NC(=O)C=2c1[nH]c(=S)[nH]c1O,-75*,-17%,-3%,-26%,?,?
S=c1nc[nH]c2c1ncn2-c1ccc(Cl)cc1,?,6µM*,/,50µM*,?,/
CCCCN1C(=O)CN(C2CCCCCC2)C(=O)C1c1ccc(OCCC)c(OC)c1 (stereo not drawn),/,/,0%,-11%,5%,0%
CCOC(=O)C1CCN(Cc2ccccn2)CC1,/,/,-5%,/,/,50µM*
COc1cc2c(=O)n(CCC(=O)NCC3CCCO3)c(=O)n(CC(=O)Nc3c(C)cccc3C)c2cc1OC (stereo not drawn),/,/,0%,12%,29%,-1%
CCOc1cc(/C=N/NC(=O)Cc2ccc(C(F)(F)F)cc2[N+](=O)[O-])c(Br)cc1OC,5,0%,-1%,6%,27%,7%
CCCCCCCc1c(C#N)c(N)[nH]c(=S)c1C#N,-56*,24µM*,-5%,-28%,7%,?
CC(C)(C)NC(=S)NCc1ccc2c(c1)OCO2,-1,-18%,-4%,-22%,0%,-7%
NNC(=O)c1csc(Cc2c(Cl)sc3ccc(Cl)cc23)n1,-4,-11%,-8%,-28%,20%,9%
CCCCn1c(N)c(N(CC(C)C)C(=O)c2ccc3c(c2)NC(=O)C(C)S3)c(=O)[nH]c1=O (stereo not drawn),-6,-2%,-1%,1%,22%,-9%
CCOC(=O)C1CCN(Cc2ccc(F)c(Br)c2)CC1,/,-7%,-1%,3.2µM*,-50%,50µM*
O=S(=O)(Nc1cccc2ccccc12)c1cccs1,6,-3%,-6%,0%,30%,-11%
COCCC(=O)N1CCCC(C(=O)c2ccc(Oc3ccccc3)cc2)C1 (stereo not drawn),-5,-5%,1%,-10%,35%,5%
Cc1cccc(S(=O)(=O)NNC(=O)c2sc(C)nc2C)c1,1,0%,-2%,10µM*,6%,-22%
CC(C)c1ccc(/C=C2\SC(=S)N(CCC(=O)N3CCCCC3CCO)C2=O)cc1 (stereo not drawn),0,-17%,-16%,13µM*,-38%[57 µM],?
